Measurements published in PubChem BioAssay (NCI).
Several values for one entry are separate records, joined by “and”; a condition that tells them apart may be missing. Identical values can stand only once. The panel holds about 83,000 compounds, 20% with a hit somewhere; the sample as a whole holds those more often.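 How to read the values: 0–100, growth inhibition (40 = 60% inhibited); 0, no net growth; -100 to 0, cell death (-40 = 40% of starting cells died; -100 = all dead).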 Values without a mark were called inactive. Activity calls are given as the source filed them. How the source made its calls: active means growth percent below 10; inactive means the rest.

Tested on: MDA-MB-468 breast
Experiment: NCI-60 one-dose screen, 48 h (100 = growth as untreated, 0 = no growth, -100 = all killed)
Conditions: 10 µM unless noted

SMILES | growth
Nc1ccccc1NC(=O)CCCCCCC(=O)Nc1ccc2c(c1)/C(=C/c1ccc[nH]1)C(=O)N2 | 32.9%
O=C(CSCC(=O)N/N=C/c1ccccc1O)N/N=C\c1ccccc1O | 15.6%
Clc1c(Cl)[n+](Cc2ccc3ccccc3c2)cn1Cc1ccc2ccccc2c1 | -22.6% (active)
Nc1ncnc2c1nc(N)n2C1OC(CO)C(O)C1O (stereo not given) | -73.6% (active)
COc1ccc2c(c1)CCCC21C(=O)Nc2ccccc21 (stereo not given) | 103%
Nc1nc(N)c2c(n1)NC(c1ccccc1)CC(c1ccc(Nc3nc(NCCO)nc(Nc4ccc(Cl)cc4)n3)cc1)=N2 (stereo not given) | -70.1% (active)
CN1C(=O)/C(=C/c2nc(-c3cccc(F)c3)n3ccccc23)c2ccccc21 | 101%
Clc1ccc2c(NCCCn3cnc4c(N5CCCC5)nc(Cl)nc43)ccnc2c1 | 107%
Cc1ccc(NC(=O)CN2CCOCC2)cc1Cl | 99.1%
COc1cc2cc(C(=O)Nc3ccccc3)c(N)nc2cc1OC | -81.5% (active)
CCN1CCN(Cc2ccc(NC(=O)c3cccc(C#Cc4cccc5[nH]nc(N)c45)c3)cc2C(F)(F)F)CC1 | -30.6% (active)
O=C1/C(=C\c2cccn2Cc2ccc(F)cc2)c2ccccc2N1c1c(Cl)cccc1Cl | 9.21% (active)
COc1ccc(C2(O)CCCCC2)cc1 | 95.2%
Cc1cc(=O)n(C(=O)Nc2ccccc2Cl)c2cc(O)ccc12 | 104%
CC1=NC2=NC(=O)/C(=C3/N=C(C)C=C(c4ccccc4)N3N)NN2C(c2ccccc2)=C1 | 109%
Cc1ccc(-c2nc3nc(-c4ccc(Br)cc4)nc(N4CCCNCC4)c3o2)cc1 | -65% (active)
CCCCCCNC(=O)Oc1ccc(/C(=C(/C)c2ccc(OC)cc2)c2ccc(OCCN3CCCC3)cc2)cc1 | 87.1%
CC(=O)N1C/C(=C/c2ccc(Cl)cc2)C(=O)/C(=C/c2ccc(Cl)cc2)C1 | -80% (active)
COc1ccc(-c2cc(C(=O)N=Nc3c(O)[nH]c4ccc(Br)cc34)no2)cc1 | 103%
c1ccc2c(CC3=NCCN3)cccc2c1 | 92.3% and 101%

SMILES | growth
COc1ccc(-c2cc3ccc(N(C)C)cc3nc2N)c(F)c1 | 4.96% (active)
O=C(N/N=C/c1ccccc1O)c1ccccc1 | 12.1%
CC1(C)OC(=O)C(=Cc2ccc(C#N)cc2)C(=O)O1 | 91.7% and 96.1%
Cc1c(Cl)cccc1NC(=O)CN1CCOCC1 | 107%
OCCNc1nc(Nc2ccc(Cl)c(Cl)c2)nc2ccccc12 | -10.6% (active)
C=C1C(=O)O[C@H]2[C@H]1CC/C(COC(=O)/C=C\C(=O)NCc1ccc(Cn3c(=O)sn(CCCCC)c3=O)cc1)=C\CC[C@@]1(C)O[C@@H]21 | 47%
O=C(/C=C/c1ccc(Cl)cc1)c1cccc(OCCCOc2cccc(C(=O)/C=C/c3ccc(Cl)cc3)c2)c1 | 92.9%
O=S(=O)(NCCNc1nccc(-c2c(-c3ccc(F)c(O)c3)nc3occn23)n1)c1ccc(Cl)cc1 | 95.6%
O=S(=O)(NCCNc1nccc(-c2c(-c3ccc(F)cc3)nc3sccn23)n1)c1ccc(F)cc1 | 52.1%
Cn1cc(-c2csc(-c3cn(CCCN4CCCCC4)c4ccc(Br)cc34)n2)c2cccnc21 | 15.2%
COc1ccc(-c2c(-c3cc(OC)c(OC)c(OC)c3)noc2N)cc1 | -5.06% (active)
C#Cc1nc2ccccc2c(=O)[nH]1 | -46.9% (active)
O=C(N=Nc1c(O)[nH]c2ccccc12)Nc1ccc(F)cc1 | 103%
Cc1cccc(NCS(=O)(=O)O)c1 | 93.7%
CCN(CC)CCOC(=O)c1cc(OCc2ccccc2)c(OCc2ccccc2)c(OCc2ccccc2)c1 | 44%
CCOC(=O)c1c(Nc2ccccc2)nn2c(N)c(C#N)c(-c3ccc(OC)cc3)nc12 | 73.1%
O=C(Nc1ccc(Cl)c(Cl)c1)O/N=C\c1c(Cl)ccc([N+](=O)[O-])c1Cl | -65% (active)
Nc1cc(N)nc(SCC(=O)O)n1 | 108%
O=C(/C=C/c1ccccc1Br)c1cccc(OCCCCOc2cccc(C(=O)/C=C/c3ccccc3Br)c2)c1 | 95.4%
CCC(c1cccc(O)c1)C(CC)c1cccc(O)c1 (stereo not given) | 24.1%
